# Beta cell apopt = inhibitors of cytokine-induced beta cell apoptosis, primary screen, luminescence; INS-1E cytokine-induced death, ATP luminescence, 48 h; percent of positive-control rescue, neutral wells zero; protection from apoptosis, % (no concentration beside the values); 300,000 tested, 0.8% active; AID 435005, 2010;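 active means Every replicate reaches about 75%, or at least half do and their mean reaches it too, limit read from the data; inconclusive means At least half of replicates reach the limit but their mean does not; inactive means Under half of replicates reach the limit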;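 further: 0% = cytokine-treated negative control wells and 100% = positive control rescue; higher means more ATP so stronger rescue from cytokine killing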
# Shn3 3UTR inh = reduction of Shn3 3'UTR firefly luciferase signal, primary screen, Schnurri-3 inhibitor project, cell-based, Clone20 osteoblasts, set 2 | 360,000 tested, 0.52% active | inhibition, % at 12.5 µM | Clone20 osteoblast Shn3 3'UTR firefly luciferase, 24 h;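 active means mean inhibition of at least 75% with every replicate also reaching 75%; inconclusive means mean inhibition at least 75% but some replicate below; inactive means mean inhibition below 75%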;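 further: 0% = median of neutral control wells and 100% = pilot-screen positive control compound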
# Gli-Sufu antag = Gli-Sufu pathway antagonists, primary screen, luciferase luminescence, Sufu-KO-LIGHT cells, uHTS. Sufu-KO-LIGHT fibroblasts, Gli luciferase reporter luminescence. inhibition, % at 5 µM. 340,000 tested, 0.74% active;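 active means inhibition above about 55%, limit read from the data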;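 further: 0% = DMSO-treated cells and 100% = wells with medium but no cells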
# Mdm2 MdmX PPI = inhibitors of human Mdm2-MdmX association, primary screen, cell-based, luminescence, split luciferase, SaOS-2, uHTS. Protein Mdm4 (Homo sapiens) + E3 ubiquitin-protein ligase Mdm2 (Homo sapiens), …. SaOS-2 split-luciferase Mdm2/MdmX complementation. inhibition, % at 8 µM. 330,000 tested, 3% active. AID 485346, 2010;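 active means inhibition of at least 50% at 8 µM in the primary screen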
# Target sequence (O15151 whole entry, looked up): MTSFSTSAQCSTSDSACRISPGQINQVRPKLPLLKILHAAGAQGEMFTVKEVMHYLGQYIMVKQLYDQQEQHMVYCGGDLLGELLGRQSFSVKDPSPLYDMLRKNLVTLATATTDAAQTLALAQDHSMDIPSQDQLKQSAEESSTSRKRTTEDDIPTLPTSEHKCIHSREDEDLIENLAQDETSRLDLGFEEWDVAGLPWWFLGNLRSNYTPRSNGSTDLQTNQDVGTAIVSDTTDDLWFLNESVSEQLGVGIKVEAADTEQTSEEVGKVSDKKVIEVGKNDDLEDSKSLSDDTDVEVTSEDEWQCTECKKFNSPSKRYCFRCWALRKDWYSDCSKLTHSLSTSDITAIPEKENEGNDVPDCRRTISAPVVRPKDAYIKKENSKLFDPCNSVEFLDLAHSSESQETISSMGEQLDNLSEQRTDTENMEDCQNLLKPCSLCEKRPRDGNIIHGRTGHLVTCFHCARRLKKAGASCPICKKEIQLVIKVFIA
# Target sequence (Q00987 whole entry, looked up): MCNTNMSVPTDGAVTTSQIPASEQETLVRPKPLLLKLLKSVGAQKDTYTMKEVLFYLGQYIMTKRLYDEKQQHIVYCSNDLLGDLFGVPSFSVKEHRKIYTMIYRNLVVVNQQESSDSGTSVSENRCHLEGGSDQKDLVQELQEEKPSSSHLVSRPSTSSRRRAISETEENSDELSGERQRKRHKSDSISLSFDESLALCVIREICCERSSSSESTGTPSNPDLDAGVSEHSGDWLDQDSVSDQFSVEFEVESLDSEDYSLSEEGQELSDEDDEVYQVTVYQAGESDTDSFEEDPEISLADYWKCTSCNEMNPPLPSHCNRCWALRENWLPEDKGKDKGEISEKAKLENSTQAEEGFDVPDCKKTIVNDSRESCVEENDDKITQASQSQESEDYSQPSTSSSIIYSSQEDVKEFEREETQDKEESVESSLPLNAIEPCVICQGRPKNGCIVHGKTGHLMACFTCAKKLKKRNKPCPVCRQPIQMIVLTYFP
# CSC inhib = cancer stem cell viability inhibitors, primary screen, luminescence | cancer stem cell-like cells viability | inhibition, % at 7.5 µM | 300,000 tested, 1.1% active; in the data active means inhibition above about 75%; inconclusive means no clear call, values can overlap the other calls; tested in HMLE shEcad cells
# PAX8 reporter = inhibitors of PAX8-driven TPO luciferase reporter, primary screen, RMG-I cells, single concentration | SteadyGlo, 24 h | inhibition, % at 12.6 µM | 360,000 tested, 1.2% active | AID 652154, 2013;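 active means mean replicate inhibition at least 60% with every replicate also reaching 60%; inconclusive means only one of the two criteria is met; inactive means mean below 60% and not all replicates reaching 60%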;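 further: luciferase light reporting Pax8 driven TPO promoter activity; plate controls were median of neutral control wells for no effect and mitoxantrone controls for full effect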
# * marks the source's active call; other numbers are inactive results; ? = inconclusive; · = not tested or not shown; + = active, no number; ! = not active in a repeat. Hits are enriched below; roughly 4% of the tested compounds scored in any of these assays.
SMILES,Beta cell apopt,Shn3 3UTR inh,Gli-Sufu antag,Mdm2 MdmX PPI,CSC inhib,PAX8 reporter
Cc1c(C(=O)O)c2cc(O)ccc2n1-c1ccccc1,3,-43,-2,12,-20,-16
Cc1cc(/C=N/NC(=O)C(=O)N2CCCC2)c(C)n1-c1cccc(Br)c1,-1,10,-5,17,1,·
CN(C)c1cc[n+](CC[n+]2ccc(N(C)C)cc2)cc1,-10,0,-8,15,-10,-3
CC(C)COc1ccc(-c2nn(-c3ccccc3)cc2/C=C2/SC(=S)N(CC(=O)O)C2=O)cc1,-3,1,-1,14,+,-8
CO[C@H]1CN(C)C(=O)c2cc(C#N)ccc2OCC[C@@H]2CC[C@H](OC)[C@@H](CN(C)C(=O)[C@H]1C)O2,·,·,·,·,·,-8
C[C@@H]1CN([C@@H](C)CO)C(=O)c2cc(NC(=O)CCCCCC(=O)Nc3ccccc3N)ccc2O[C@H]1CN(C)Cc1ccccc1,·,·,·,·,·,13
C[C@H](CO)N1C[C@H](C)[C@@H](CN(C)Cc2ccc(C(F)(F)F)cc2)OCCCC[C@H](C)Oc2ccc(NS(=O)(=O)c3cccs3)cc2C1=O,·,·,·,·,·,71*
CCCCCCCc1ccc(-c2ccc(O)cc2)nc1,-2,-45,-57,-60,85*,-115
CC(C)C(=O)Nc1ccc2c(c1)C(=O)N(C)[C@@H]1CC[C@@H](CC(=O)NCc3cccc(F)c3)O[C@@H]1CO2,·,·,·,·,·,-1
O=C(Cn1cc(/C=C\[N+](=O)[O-])c2ccccc21)Nc1ccccc1,-5,95*,5,31,·,18
C[C@H]1CN([C@@H](C)CO)C(=O)c2cc(NS(=O)(=O)c3ccccc3)ccc2O[C@@H]1CN(C)Cc1ccc(Oc2ccccc2)cc1,·,·,·,·,·,92*
CN1CCC(Oc2ccccc2Sc2ccc(C(F)(F)F)cc2)CC1,18,-10,3,46,75*,-25
CN1c2ccccc2C(C)(C)[C@]12C=Cc1cc(O)ccc1O2,47,87*,49,49,-11,·
Cc1ccc(S(=O)(=O)N(C)C[C@@H]2OCCCC[C@H](C)Oc3ccc(NC(=O)c4ccncc4)cc3C(=O)N([C@@H](C)CO)C[C@H]2C)cc1,·,·,·,·,·,-31
COc1nc(-c2ccccc2)cc(C(F)(F)F)n1,-1,5,6,-22,-22,·
COc1ccc(NS(=O)(=O)c2cc(NC(=O)c3cnc(C)cn3)ccc2N2CCCC2)cc1,1,15,0,33,13,14
COc1ccccc1NC(=S)NCc1ccc2c(c1)cc(C)n2C,-11,16,8,31,-12,-25
C[C@@H]1CN([C@H](C)CO)C(=O)c2cc(NC(=O)Nc3ccccc3)ccc2O[C@@H](C)CCCCO[C@H]1CN(C)Cc1ccc(Cl)c(Cl)c1,·,·,·,·,·,104*
COc1ccc(NC(=O)N(C)C[C@@H]2Oc3ccc(NS(C)(=O)=O)cc3CC(=O)N([C@H](C)CO)C[C@H]2C)cc1,·,·,·,·,·,-16
COc1ccc(-c2nn(-c3ccccc3)cc2C(=O)O)cc1,-3,2,0,12,-5,-5
C[C@@H]1CCCCO[C@H](CN(C)C(=O)Nc2ccc(C(F)(F)F)cc2)[C@@H](C)CN([C@@H](C)CO)C(=O)c2cc(NS(=O)(=O)c3ccccc3)ccc2O1,·,·,·,·,·,81*
C[C@@H]1CN([C@@H](C)CO)C(=O)Cc2cc(NC(=O)CCCCCC(=O)Nc3ccccc3N)ccc2O[C@@H]1CN(C)Cc1ccc(C(F)(F)F)cc1,·,·,·,·,·,90*
O=C1NC(=S)S/C1=C\c1ccc(SCc2ccccc2)o1,8,-15,7,·,76*,9
COc1cc(/C=N/NC(=O)C23CC4CC(CC(C4)C2)C3)cc(Br)c1O,-3,11,5,-4,0,67*
CC[N+](C)(C)CCN(Cc1ccc(Cl)cc1)c1ccccn1,-2,8,9,11,9,28
SMILES,Beta cell apopt,Shn3 3UTR inh,Gli-Sufu antag,Mdm2 MdmX PPI,CSC inhib,PAX8 reporter
COc1cc(CNc2ccc(CNc3ncn[nH]3)cc2)ccc1OCc1ccccc1,-10,5,-12,-10,90*,27
O=C(Nc1ccccc1)N[C@@H]1CC[C@@H](CCNS(=O)(=O)c2ccccc2F)O[C@H]1CO,·,·,·,·,·,5
CN(C)C(=O)c1ccc(-c2ccccc2[C@@H]2[C@@H](CO)N(C(=O)C3CCCCC3)[C@H]2C#N)cc1,·,·,·,·,·,-41
CCOc1ccc(NC(=O)Nc2cc(OCC(F)(F)F)cc(OCC(F)(F)F)c2)cc1,20,64,9,48,21,87*
COc1ccc(C2/C=C\CN(C(=O)c3ccccc3)[C@H](Cc3ccccc3)C(=O)N2Cc2ccc(F)cc2)cc1 (stereo partly drawn),94*,30,17,31,26,-5
Cc1noc(C)c1S(=O)(=O)Nc1ccc2c(c1)C(=O)N([C@H](C)CO)C[C@@H](C)[C@H](CN(C)Cc1ccc(C(F)(F)F)cc1)OCCCC[C@H](C)O2,·,·,·,·,·,72*
C[C@H](CO)N1C[C@H](C)[C@@H](CN(C)Cc2ccncc2)Oc2ccc(NC(=O)Nc3ccc(C(F)(F)F)cc3)cc2CC1=O,·,·,·,·,·,90*
O=C(NCc1ccco1)c1ccc2c(c1)N(Cc1ccccc1)CCS2,-1,-2,11,-9,129*,-13
COCCNC(=O)c1c[nH]c2ccc(S(=O)(=O)N3CCc4ccccc43)cc2c1=O,-17,46,8,21,84*,26
CN(C)C(=O)c1cccc(-c2cccc(-c3nc(C(=O)NCc4ccccc4)cc4c3[C@H](CCO)N([S@@](=O)C(C)(C)C)C4)c2)c1,·,·,·,·,·,27
CN1C(=O)c2cc(NC(=O)c3ccccc3F)ccc2OC[C@@H]2O[C@H](CC(=O)NCc3ccc4c(c3)OCO4)CC[C@H]21,·,·,·,·,·,42
CC(C)NC(=O)N(C)C[C@H]1Oc2ccc(NC(=O)CCN3CCOCC3)cc2C(=O)N([C@@H](C)CO)C[C@H]1C,·,·,·,·,·,-7
Cc1noc(C)c1S(=O)(=O)Nc1ccc2c(c1)C(=O)N([C@@H](C)CO)C[C@H](C)[C@@H](CN(C)Cc1ccncc1)OCCCC[C@H](C)O2,·,·,·,·,·,-11
Cc1ccc2nc(-c3ccc(-c4ccccn4)s3)cn2c1,-12,-60,-61,-96,-2,-86
CC(C)CCCCCCCCCCCCC(=O)NCC(=O)NC1C(O)C(O)C(Nc2ncnc3nc[nH]c23)OC1C(O)CO (stereo not drawn),·,97*,85*,·,·,·
Cc1ccccc1-c1ccc(C2[C@@H]3CN(C(=O)c4ccc(F)cc4)C[C@H]2N3)cc1 (stereo partly drawn),·,·,·,·,·,65*!
Cc1noc(C)c1NC(=O)Nc1cccc2c1O[C@@H](CN(C)C(=O)Nc1ccccc1)[C@@H](C)CN([C@H](C)CO)C2=O,·,·,·,·,·,-20
Cc1[nH]nc2c1C(c1ccco1)C(C#N)=C(N)O2 (stereo not drawn),-2,-2,-1,-2,-11,7
Cc1ccc(S(=O)(=O)Nc2ccc3c(c2)C(=O)N([C@@H](C)CO)C[C@H](C)[C@@H](CN(C)C(=O)Nc2cccc4ccccc24)OCCCC[C@H](C)O3)cc1,·,·,·,·,·,70*
